Data from publication PMC7862700, “An all-to-all approach to the identification of sequence-specific readers for epigenetic DNA modifications on cytosine”.

Columns and labels:
Test in all cases: DAPPL (digital affinity profiling via proximity ligation, sequencing); 10 mM Tris-HCl pH 7.5, 50 mM NaCl, 1 mM DTT, 4% glycerol, room temperature, 30 min; GST-TFs on glutathione beads, 16-mer random dsDNA library, 0.1% formaldehyde crosslink after washing; high values mean tight binding
Conditions in all cases: protein: recombinant; tags: N-terminal GST; dsDNA, one strand shown
[1] = molecular target: T1, FLI1 (Homo sapiens, UniProt Q01543 1-452)
T1 sequence: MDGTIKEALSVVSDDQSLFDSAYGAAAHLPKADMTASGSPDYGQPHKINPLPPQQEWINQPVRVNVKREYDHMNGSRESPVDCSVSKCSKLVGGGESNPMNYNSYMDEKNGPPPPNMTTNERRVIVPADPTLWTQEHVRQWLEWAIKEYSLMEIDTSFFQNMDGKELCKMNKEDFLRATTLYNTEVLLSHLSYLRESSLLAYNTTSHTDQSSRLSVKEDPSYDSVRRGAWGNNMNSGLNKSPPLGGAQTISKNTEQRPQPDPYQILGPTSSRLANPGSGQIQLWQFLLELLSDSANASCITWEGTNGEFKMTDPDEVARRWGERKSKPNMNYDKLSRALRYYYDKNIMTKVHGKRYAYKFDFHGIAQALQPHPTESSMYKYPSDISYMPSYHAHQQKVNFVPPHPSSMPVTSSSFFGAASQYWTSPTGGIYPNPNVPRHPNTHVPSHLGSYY
Summary of the method: (§1)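 Human transcription factors fused to GST were expressed in yeast, captured on glutathione beads, given DNA barcodes and pooled with a GST-only negative control. Pools were incubated with 200 nmole of a 16-mer random double-stranded DNA library in Tris/NaCl/DTT/glycerol buffer at room temperature for 30 min. They were then washed, crosslinked with 0.1% formaldehyde, proximity-ligated (BsaI/T4 ligase, 1 h, 37 °C), PCR-amplified and sequenced on an Illumina NextSeq500. Binding signal is each 6-mer's read frequency for a factor divided by its frequency for the GST control.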

[2] = molecular target: T2, ELK1 (Homo sapiens, UniProt P19419 1-428)
T2 sequence: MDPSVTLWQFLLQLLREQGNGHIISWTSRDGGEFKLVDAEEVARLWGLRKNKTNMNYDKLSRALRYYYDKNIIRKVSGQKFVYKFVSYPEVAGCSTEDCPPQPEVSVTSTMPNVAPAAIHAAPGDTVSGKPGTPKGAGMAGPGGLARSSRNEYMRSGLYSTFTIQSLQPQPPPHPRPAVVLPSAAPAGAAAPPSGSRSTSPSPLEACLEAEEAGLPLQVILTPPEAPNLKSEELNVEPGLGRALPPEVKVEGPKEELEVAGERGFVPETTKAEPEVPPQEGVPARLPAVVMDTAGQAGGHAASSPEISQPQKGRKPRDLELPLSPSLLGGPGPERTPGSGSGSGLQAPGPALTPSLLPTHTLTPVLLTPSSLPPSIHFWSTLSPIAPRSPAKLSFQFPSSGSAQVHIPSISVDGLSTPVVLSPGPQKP
Summary of the method: as §1

[3] = molecular target: T3, GABPA (Homo sapiens, UniProt Q06546 1-454)
T3 sequence: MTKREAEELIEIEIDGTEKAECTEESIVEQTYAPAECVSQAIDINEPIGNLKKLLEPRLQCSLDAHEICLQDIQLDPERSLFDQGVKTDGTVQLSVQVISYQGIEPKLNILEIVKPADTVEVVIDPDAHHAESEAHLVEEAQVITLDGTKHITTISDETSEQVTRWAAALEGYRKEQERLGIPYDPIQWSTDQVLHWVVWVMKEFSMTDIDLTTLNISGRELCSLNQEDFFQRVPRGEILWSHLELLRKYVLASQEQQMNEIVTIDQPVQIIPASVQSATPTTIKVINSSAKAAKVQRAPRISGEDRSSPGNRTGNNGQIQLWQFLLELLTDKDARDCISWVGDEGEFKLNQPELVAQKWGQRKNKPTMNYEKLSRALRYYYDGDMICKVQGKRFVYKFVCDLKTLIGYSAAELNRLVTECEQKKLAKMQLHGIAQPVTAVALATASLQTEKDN
Summary of the method: as §1

[4] = molecular target: T4, ERG (Homo sapiens, UniProt P11308 1-479)
T4 sequence: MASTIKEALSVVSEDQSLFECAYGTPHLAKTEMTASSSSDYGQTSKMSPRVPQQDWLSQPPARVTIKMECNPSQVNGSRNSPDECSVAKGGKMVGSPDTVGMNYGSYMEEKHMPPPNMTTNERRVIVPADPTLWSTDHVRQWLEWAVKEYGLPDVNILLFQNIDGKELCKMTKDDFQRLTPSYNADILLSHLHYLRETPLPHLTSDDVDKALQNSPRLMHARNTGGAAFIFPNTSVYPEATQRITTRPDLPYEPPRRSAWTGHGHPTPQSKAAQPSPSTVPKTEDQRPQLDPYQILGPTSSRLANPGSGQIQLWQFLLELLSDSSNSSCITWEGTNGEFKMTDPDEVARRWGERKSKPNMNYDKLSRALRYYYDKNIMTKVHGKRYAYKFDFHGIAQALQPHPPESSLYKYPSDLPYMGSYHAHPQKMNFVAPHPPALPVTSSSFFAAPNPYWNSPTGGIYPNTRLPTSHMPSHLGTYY
Summary of the method: as §1

[5] = molecular target: ELF1 (Homo sapiens, UniProt P32519 1-619)
ELF1, sequence (P32519 whole entry): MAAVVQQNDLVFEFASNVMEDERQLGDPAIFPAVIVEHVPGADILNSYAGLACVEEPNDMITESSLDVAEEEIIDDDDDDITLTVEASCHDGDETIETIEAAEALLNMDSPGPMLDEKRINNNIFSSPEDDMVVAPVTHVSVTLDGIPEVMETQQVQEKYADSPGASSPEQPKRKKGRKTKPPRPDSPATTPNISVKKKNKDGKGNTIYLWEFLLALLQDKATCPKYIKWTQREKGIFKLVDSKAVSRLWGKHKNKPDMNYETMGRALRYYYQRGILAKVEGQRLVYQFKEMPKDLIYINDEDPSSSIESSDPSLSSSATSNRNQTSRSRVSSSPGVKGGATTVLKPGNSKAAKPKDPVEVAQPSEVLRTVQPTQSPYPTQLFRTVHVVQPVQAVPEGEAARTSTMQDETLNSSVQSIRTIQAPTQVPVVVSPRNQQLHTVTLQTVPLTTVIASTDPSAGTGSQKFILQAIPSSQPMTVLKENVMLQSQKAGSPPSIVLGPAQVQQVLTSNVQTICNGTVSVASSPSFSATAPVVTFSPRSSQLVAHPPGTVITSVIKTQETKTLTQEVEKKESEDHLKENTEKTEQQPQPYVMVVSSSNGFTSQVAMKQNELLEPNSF
Summary of the method: as §1

[6] = molecular target: T5, EHF (Homo sapiens, UniProt Q9NZC4 1-300)
T5 sequence: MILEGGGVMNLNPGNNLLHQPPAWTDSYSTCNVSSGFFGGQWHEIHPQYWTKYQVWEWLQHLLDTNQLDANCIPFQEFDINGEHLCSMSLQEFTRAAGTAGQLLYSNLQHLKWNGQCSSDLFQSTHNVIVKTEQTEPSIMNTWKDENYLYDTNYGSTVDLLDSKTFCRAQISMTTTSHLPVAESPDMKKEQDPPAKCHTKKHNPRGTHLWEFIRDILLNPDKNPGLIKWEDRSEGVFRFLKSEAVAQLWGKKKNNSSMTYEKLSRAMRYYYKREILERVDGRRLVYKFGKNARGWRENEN
Summary of the method: as §1

[7] = molecular target: SPI1 (Homo sapiens, UniProt P17947 1-270)
Summary of the method: as §1

[8] = molecular target: SPIB (Homo sapiens, UniProt Q01892 1-262)
SPIB, sequence (Q01892 whole entry): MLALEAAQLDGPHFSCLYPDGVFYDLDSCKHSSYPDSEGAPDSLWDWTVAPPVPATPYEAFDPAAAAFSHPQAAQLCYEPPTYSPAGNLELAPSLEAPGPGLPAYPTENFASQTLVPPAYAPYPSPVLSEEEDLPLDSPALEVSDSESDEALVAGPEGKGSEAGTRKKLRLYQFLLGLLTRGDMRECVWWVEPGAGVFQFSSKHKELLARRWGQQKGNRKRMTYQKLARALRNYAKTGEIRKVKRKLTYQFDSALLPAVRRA
Summary of the method: as §1

[9] = molecular target: T6, ELK3 (Homo sapiens, UniProt P41970 1-407)
T6 sequence: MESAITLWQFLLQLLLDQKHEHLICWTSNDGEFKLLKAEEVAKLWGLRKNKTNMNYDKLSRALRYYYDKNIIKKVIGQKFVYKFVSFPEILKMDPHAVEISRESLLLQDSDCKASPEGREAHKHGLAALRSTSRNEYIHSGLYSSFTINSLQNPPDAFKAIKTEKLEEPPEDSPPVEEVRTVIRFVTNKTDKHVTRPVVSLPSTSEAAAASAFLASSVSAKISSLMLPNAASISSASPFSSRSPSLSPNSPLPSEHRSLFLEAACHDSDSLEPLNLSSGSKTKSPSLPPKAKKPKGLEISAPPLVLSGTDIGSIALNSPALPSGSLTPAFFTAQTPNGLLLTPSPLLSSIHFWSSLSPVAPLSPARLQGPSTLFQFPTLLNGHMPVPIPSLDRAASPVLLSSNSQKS
Summary of the method: as §1

Sequence | binding signal [1] | binding signal [2] | binding signal [3] | binding signal [4] | binding signal [5] | binding signal [6] | binding signal [7] | binding signal [8] | binding signal [9]
ATTACG | 1.22 fold enrichment (6-mer frequency, TF over GST control) | 1.13 fold enrichment (6-mer frequency, TF over GST control) | 1.25 fold enrichment (6-mer frequency, TF over GST control) | 1.17 fold enrichment (6-mer frequency, TF over GST control) | 1.2 fold enrichment (6-mer frequency, TF over GST control) | 1.12 fold enrichment (6-mer frequency, TF over GST control) | 1.23 fold enrichment (6-mer frequency, TF over GST control) | 1.18 fold enrichment (6-mer frequency, TF over GST control) | 1.25 fold enrichment (6-mer frequency, TF over GST control)
AAAAAC | 1.31 fold enrichment (6-mer frequency, TF over GST control) | 1.12 fold enrichment (6-mer frequency, TF over GST control) | 1.26 fold enrichment (6-mer frequency, TF over GST control) | 1.26 fold enrichment (6-mer frequency, TF over GST control) | 1.23 fold enrichment (6-mer frequency, TF over GST control) | 1.28 fold enrichment (6-mer frequency, TF over GST control) | 1.46 fold enrichment (6-mer frequency, TF over GST control) | 1.24 fold enrichment (6-mer frequency, TF over GST control) | 1.31 fold enrichment (6-mer frequency, TF over GST control)
AGGAAG | 1.24 fold enrichment (6-mer frequency, TF over GST control) | 1.32 fold enrichment (6-mer frequency, TF over GST control) | 1.24 fold enrichment (6-mer frequency, TF over GST control) | 1.63 fold enrichment (6-mer frequency, TF over GST control) | 1.23 fold enrichment (6-mer frequency, TF over GST control) | 1.57 fold enrichment (6-mer frequency, TF over GST control) | 2.12 fold enrichment (6-mer frequency, TF over GST control) | 1.44 fold enrichment (6-mer frequency, TF over GST control) | 1.26 fold enrichment (6-mer frequency, TF over GST control)
TAATGT | 1.15 fold enrichment (6-mer frequency, TF over GST control) | 1.02 fold enrichment (6-mer frequency, TF over GST control) | 1.08 fold enrichment (6-mer frequency, TF over GST control) | 1.09 fold enrichment (6-mer frequency, TF over GST control) | 1.11 fold enrichment (6-mer frequency, TF over GST control) | 1.07 fold enrichment (6-mer frequency, TF over GST control) | 1.06 fold enrichment (6-mer frequency, TF over GST control) | 1.05 fold enrichment (6-mer frequency, TF over GST control) | 1.09 fold enrichment (6-mer frequency, TF over GST control)
CTGATC | 1.16 fold enrichment (6-mer frequency, TF over GST control) | 1.54 fold enrichment (6-mer frequency, TF over GST control) | 1.4 fold enrichment (6-mer frequency, TF over GST control) | 1.42 fold enrichment (6-mer frequency, TF over GST control) | 1.4 fold enrichment (6-mer frequency, TF over GST control) | 1.39 fold enrichment (6-mer frequency, TF over GST control) | 1.27 fold enrichment (6-mer frequency, TF over GST control) | 1.4 fold enrichment (6-mer frequency, TF over GST control) | 1.4 fold enrichment (6-mer frequency, TF over GST control)
CTCCAT | 1.34 fold enrichment (6-mer frequency, TF over GST control) | 1.38 fold enrichment (6-mer frequency, TF over GST control) | 1.31 fold enrichment (6-mer frequency, TF over GST control) | 1.34 fold enrichment (6-mer frequency, TF over GST control) | 1.34 fold enrichment (6-mer frequency, TF over GST control) | 1.37 fold enrichment (6-mer frequency, TF over GST control) | 1.32 fold enrichment (6-mer frequency, TF over GST control) | 1.25 fold enrichment (6-mer frequency, TF over GST control) | 1.36 fold enrichment (6-mer frequency, TF over GST control)
CAATTG | 1.32 fold enrichment (6-mer frequency, TF over GST control) | 1.19 fold enrichment (6-mer frequency, TF over GST control) | 1.26 fold enrichment (6-mer frequency, TF over GST control) | 1.14 fold enrichment (6-mer frequency, TF over GST control) | 1.28 fold enrichment (6-mer frequency, TF over GST control) | 1.27 fold enrichment (6-mer frequency, TF over GST control) | 1.25 fold enrichment (6-mer frequency, TF over GST control) | 1.16 fold enrichment (6-mer frequency, TF over GST control) | 1.23 fold enrichment (6-mer frequency, TF over GST control)
